PubChem BioAssay (NCI)
About 83,000 compounds went through this panel and 20% of them were active in at least one assay; those are over-represented in the sample as a whole.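 Single-concentration screen, 48 h exposure, 96-well plates. Endpoint: percent growth. Below 10 = active.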 A number with no mark means an inactive call. Active and inactive are the calls of the source.

Experiments:
Test in all cases: NCI-60 one-dose screen, 48 h (100 = growth as untreated, 0 = no growth, -100 = all killed)
NCI-H460 lung = conditions: 10 µM unless noted
786-0 renal = conditions: 10 µM unless noted
COLO 205 colon = conditions: 10 µM
MALME-3M melanoma = conditions: 10 µM unless noted
RXF 393 renal = conditions: 10 µM unless noted
SF-295 CNS = conditions: 10 µM unless noted
SF-539 CNS = conditions: 10 µM unless noted
UACC-257 melanoma = conditions: 10 µM unless noted
HT29 colon = conditions: 10 µM unless noted
SK-MEL-5 melanoma = conditions: 10 µM unless noted
SK-MEL-2 melanoma = conditions: 10 µM unless noted
UO-31 renal = conditions: 10 µM unless noted
TK-10 renal = conditions: 10 µM unless noted
ACHN renal = conditions: 10 µM unless noted
A498 renal = conditions: 10 µM unless noted
HL-60(TB) leukemia = conditions: 10 µM unless noted
MOLT-4 leukemia = conditions: 10 µM
T-47D breast = conditions: 10 µM unless noted
SW-620 colon = conditions: 10 µM unless noted
HCC-2998 colon = conditions: 10 µM unless noted

Structure (SMILES)	growth (NCI-H460 lung)	growth (786-0 renal)	growth (COLO 205 colon)	growth (MALME-3M melanoma)	growth (RXF 393 renal)	growth (SF-295 CNS)	growth (SF-539 CNS)	growth (UACC-257 melanoma)	growth (HT29 colon)	growth (SK-MEL-5 melanoma)	growth (SK-MEL-2 melanoma)	growth (UO-31 renal)	growth (TK-10 renal)	growth (ACHN renal)	growth (A498 renal)	growth (HL-60(TB) leukemia)	growth (MOLT-4 leukemia)	growth (T-47D breast)	growth (SW-620 colon)	growth (HCC-2998 colon)
CCCC(C)(C)c1ccc2c(c1)OC(C)(C)[C@@H]1CC=C(C)C[C@@H]21	106%	98.8%	107%	93.6%	108%	101%	104%	93.1%	102%	102%	94.7%	79.8%	107%	105%	83.9%	92.7%	95.6%	97.2%	97.3%	109%
CC(=O)[O][Hg][CH2]C1(C)COC(C)([CH2][Hg][O]C(C)=O)CO1 (stereo not given)	78.1%	79%	-77.4% (active)	–	–	69.2%	-87.2% (active)	93.6%	-25.6% (active)	-35.9% (active)	63.2%	-39.3% (active)	–	63.1%	75.8%	74.4%	-19.9% (active)	4.43% (active)	-92.3% (active)	4.37% (active)
N#CC(C#N)=Cc1ccc2ccccc2c1	–	104%	110%	–	96.5%	111%	107%	108%	113%	101%	102%	–	111%	107%	–	96.4%	107%	110%	–	–
Cc1cc(NC(=O)/C=C/c2ccc([N+](=O)[O-])cc2)ccc1S(=O)(=O)F	103%	89.1%	102%	103%	119%	–	112%	97.4%	99.7%	100%	107%	71.8%	96.2%	105%	98.7%	98.5%	89.5%	87.6%	110%	102%
CC(=O)Nc1ccc(Cc2ccc(NC(C)=O)cc2)cc1	104%	101%	–	103%	89.4%	108%	104%	99.1%	104%	104%	125%	78%	106%	101%	129%	49.1%	76.3%	103%	117%	116%
N#[N+]c1nc2nc(N)[nH]c(=O)c2[nH]1	101%	102%	103%	107%	111%	101%	101%	88.8%	104%	92.5%	101%	72%	90%	99.6%	107%	100%	103%	100%	97.9%	104%
Cc1ccc(N)cc1[As]=[As]c1cc(N)ccc1C (stereo not given)	60.4%	-89.3% (active)	-69.3% (active)	-90.7% (active)	–	73.2%	-94.5% (active)	-97.3% (active)	-84.6% (active)	-87.2% (active)	–	-99.7% (active)	–	-91.6% (active)	-26.3% (active)	-43.9% (active)	-29.9% (active)	-41.9% (active)	-57% (active)	-73.8% (active)
CC(C)(C)NCC(O)c1ccccc1Cl (stereo not given)	6.76% (active)	20.9%	5.34% (active)	35.8%	-19.8% (active)	-3.79% (active)	7.78% (active)	54.5%	2.91% (active)	–	-20.2% (active)	48.1%	17.3%	53.7%	-9.2% (active)	1.68% (active)	31.6%	51.5%	22%	-28.8% (active)
